Values joined by “and” are separate entries in the source; they are usually repeats but may differ in a detail not shown here. Equal entries are not always repeated. Some compounds were tested as several samples or in several runs, with calls that do not always agree. Active and inactive are the calls of the source. How the source made its calls: active means hit-call score of the fitted dose curve at least 0.9, where 1 is the maximum; inactive means score below 0.9.
What was measured:
[1] = ATG_GLI_CIS: Attagene CIS-FACTORIAL HepG2 Assay for human Zinc Finger Protein GLI1 (AID 2282945); conditions: HepG2, Attagene cis-factorial reporter mRNA, GLI element; actives raise or lower the signal
Method in brief: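 Bidirectional curve fits relative to DMSO, using reporter mRNA levels from RT-PCR plus capillary electrophoresis. Cells were HepG2 transiently carrying cis-regulated reporter constructs, harvested 24 h after dosing.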

[2] = target: Bile acid receptor (Homo sapiens) (UniProt Q96RI1); assay: ATG_IR1_CIS: Attagene CIS-FACTORIAL HepG2 Assay for human Nuclear Receptor Subfamily 1 Group H Member 4 (NR1H4), IR1 submotif (AID 2282946); conditions: IR1 reporter transcription, actives raise or lower the signal
Method in brief: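 HepG2 cells transiently transfected with multiplexed cis-element reporter units read endogenous transcription factor activity. After 24 h compound exposure, reporter mRNA was quantified by RT-PCR, fluorescent labelling, HpaI digestion and capillary electrophoresis; bidirectional fitting versus DMSO baseline.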

[3] = ATG_GRE_CIS: Attagene CIS-FACTORIAL HepG2 Assay for human Glucocorticoid Response Elements (GRE) (AID 2282947); conditions: HepG2 GRE cis-reporter, Attagene multiplex mRNA; actives raise or lower the signal
Method in brief: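 Multiplexed cis-reporter mRNA induction, HepG2, 24 h post-dose. RT-PCR, FAM-labelled, HpaI-digested amplicons by CE. Bidirectional fit vs DMSO.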

[4] = ATG_ISRE_CIS: Attagene CIS-FACTORIAL HepG2 Assay for human Interferon Regulatory Factor 1 (IRF1) binding to an Interferon-Stimulated Response Element (ISRE) (AID 2282948); conditions: HepG2 ISRE cis-reporter (Attagene), mRNA transcription readout; actives raise or lower the signal
Method in brief: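 Multiplexed mRNA reporter readout in human liver HepG2 cells: cis-element-driven reporters transfected, compound added for 24 h, transcripts amplified, fluorescently labelled and sized by capillary electrophoresis; curve fitting bidirectional against DMSO.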

[5] = ATG_M_32_CIS: Attagene CIS-FACTORIAL HepG2 Assay for M32 Transcription Factor (Internal Marker) (AID 2282949); conditions: HepG2 Attagene cis-factorial M32 reporter, mRNA; actives raise or lower the signal;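 further: background control marker of the multiplexed CIS panel rather than a real target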
Method in brief: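 Transient MRTU transfection of HepG2; 24 h compound treatment; TriZol RNA, oligo(dT) RT, reporter PCR, 6-FAM primer extension, HpaI cut, CE. Gain/loss of signal vs DMSO.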

[6] = target: Hypoxia-inducible factor 1-alpha (Homo sapiens) (UniProt Q16665); assay: ATG_HIF1a_CIS: Attagene CIS-FACTORIAL HepG2 Assay for human Hypoxia Inducible Factor 1 (HIF1A) (AID 2282951); conditions: HepG2 Attagene cis-factorial HIF1a reporter transcription; actives raise or lower the signal
Method in brief: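 HepG2 cells transiently transfected with multiple cis-regulated reporter transcription units measure endogenous transcription factor activity. After 24 h exposure, reporter mRNA is quantified by RT-PCR with 6-FAM labelling, HpaI digestion and capillary electrophoresis. Bidirectional fitting against DMSO.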

[7] = target: Hepatocyte nuclear factor 6 (Homo sapiens) (UniProt Q9UBC0); assay: ATG_HNF6_CIS: Attagene CIS-FACTORIAL HepG2 Assay for human Hepatocyte Nuclear Factor 6 (HNF6) (AID 2282952); conditions: HepG2 Attagene cis-factorial HNF6 reporter transcription; actives raise or lower the signal
Method in brief: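 Readout: fluorescent reporter-transcript fragments resolved by capillary electrophoresis after RT-PCR, reflecting endogenous factor activity in transfected HepG2. Exposure 24 h. Gain or loss of signal fitted bidirectionally against DMSO.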

[8] = target: Heat shock factor protein 1 (Homo sapiens) (UniProt Q00613); assay: ATG_HSE_CIS: Attagene CIS-FACTORIAL HepG2 Assay for human Heat Shock Transcription Factor 1 (HSE) (AID 2282953); conditions: HepG2 HSE cis-reporter, Attagene RNA transcription; actives raise or lower the signal
Method in brief: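 Reporter mRNA induction in HepG2 is measured 24 h after dosing, using transiently transfected multiplexed cis-regulated reporter units. Signal comes from capillary electrophoresis of labelled RT-PCR products, with DMSO as negative control.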

[9] = ATG_MRE_CIS: Attagene CIS-FACTORIAL HepG2 Assay for human Metal Responsive Element (MRE) (AID 2282954); conditions: HepG2 MRE cis-reporter transcription, Attagene multiplex; actives raise or lower the signal
Method in brief: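 Multiplexed cis-reporter assay in human HepG2 liver cells, 24 h incubation with test chemical. Reporter transcripts measured by RT-PCR and capillary electrophoresis; values from bidirectional curve fitting versus DMSO.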

[10] = ATG_PBREM_CIS: Attagene CIS-FACTORIAL HepG2 Assay for human Phenobarbital-responsive Enhancer Module (PBREM) (AID 2282955); conditions: HepG2 PBREM cis-reporter, Attagene multiplexed transcription; actives raise or lower the signal
Method in brief: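 HepG2 cells transiently transfected with multiple cis-regulated reporter units measure endogenous transcription factor activity; 24 h compound exposure. Reporter mRNA quantified by RT-PCR, fluorescent labelling, HpaI digestion and capillary electrophoresis; bidirectional fit versus DMSO.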

[11] = target: Paired box protein Pax-6 (Homo sapiens) (UniProt P26367); assay: ATG_Pax6_CIS: Attagene CIS-FACTORIAL HepG2 Assay for human Paired Box 6 (PAX6) (AID 2282956); conditions: HepG2 CIS-FACTORIAL PAX6 reporter transcription, RNA readout; actives raise or lower the signal
Method in brief: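 Fluorescent RT-PCR products separated by capillary electrophoresis report PAX6-linked promoter mRNA in HepG2 cells 24 h post-dose. Curves fitted bidirectionally, DMSO as negative control.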

[12] = ATG_PXRE_CIS: Attagene CIS-FACTORIAL HepG2 Assay for human Pregnane X Receptor Element (PXRE) (AID 2282957); conditions: HepG2 Attagene CIS-FACTORIAL PXRE reporter, mRNA; actives raise or lower the signal
Method in brief: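 Read-out: fluorescence of reporter-specific RT-PCR products resolved by capillary electrophoresis, fitted bidirectionally relative to DMSO. Human HepG2 liver cells carried transfected cis-promoter reporter units and were exposed to chemicals for 24 h.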

[13] = ATG_PPRE_CIS: Attagene CIS-FACTORIAL HepG2 Assay for human Peroxisome Proliferator-activated Response Element (PPRE) (AID 2282958); conditions: HepG2 PPRE cis-element reporter, Attagene transcription factor profiling; actives raise or lower the signal
Method in brief: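 HepG2 cells are transiently transfected with multiplexed cis-promoter reporter units to report endogenous PPAR activity. After 24 h dosing, reporter mRNA is read by RT-PCR and capillary electrophoresis. Fitting is bidirectional against DMSO.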

[14] = ATG_RORE_CIS: Attagene CIS-FACTORIAL HepG2 Assay for human RAR-related Orphan Receptor Element (RORE) (AID 2282959); conditions: HepG2 Attagene cis-factorial RORE reporter, mRNA; actives raise or lower the signal
Method in brief: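 HepG2 cells carrying transiently transfected cis-regulated reporter units; RORE-driven reporter mRNA quantified 24 h post-dosing by RT-PCR, 6-FAM primer extension, HpaI digestion and capillary electrophoresis. Bidirectional fit versus DMSO.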

[15] = target: Transcription factor Sp1 (Homo sapiens) (UniProt P08047); assay: ATG_Sp1_CIS: Attagene CIS-FACTORIAL HepG2 Assay for human Specificity Protein 1 (Sp1) (AID 2282961); conditions: HepG2 Sp1 cis-reporter transcription, actives raise or lower the signal
Method in brief: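 HepG2 cells transiently transfected with multiplexed cis-regulated reporter constructs, chemical exposure 24 h. Reporter mRNA quantified by RT-PCR with capillary electrophoresis; bidirectional fit relative to DMSO.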

[16] = ATG_SREBP_CIS: Attagene CIS-FACTORIAL HepG2 Assay for human Sterol Regulatory Element Binding (SREBP) (AID 2282962); conditions: HepG2 Attagene cis-factorial SREBP reporter, mRNA; actives raise or lower the signal
Method in brief: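 Endogenous factor activity is measured in HepG2 through multiplexed reporter units under cis-element control. Following a 24 h incubation, reporter transcripts are reverse-transcribed, PCR-amplified and sized by capillary electrophoresis; activity is fitted in both directions relative to DMSO.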

[17] = target: Signal transducer and activator of transcription 3 (Homo sapiens) (UniProt P40763); assay: ATG_STAT3_CIS: Attagene CIS-FACTORIAL HepG2 Assay for human Signal Transducer and Activator of Transcription 3 (STAT3) (AID 2282963); conditions: HepG2, Attagene cis-factorial STAT3 reporter transcription; actives raise or lower the signal
Method in brief: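 Cis-factorial format: endogenous transcription factors in HepG2 drive transfected reporter units. After 24 h treatment, reporter RNA was reverse-transcribed, amplified, FAM-labelled and HpaI-digested before CE analysis; activity scored in both directions against DMSO.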

[18] = ATG_TA_CIS: Attagene CIS-FACTORIAL HepG2 Assay for human TA Basal Promoter (AID 2282964); conditions: HepG2 Attagene CIS-factorial TA basal promoter reporter; actives raise or lower the signal
Method in brief: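 Cis-factorial format in HepG2: reporters report endogenous factors, not chimeric Gal4 fusions. After 24 h treatment, reporter transcripts were measured by RT-PCR-capillary electrophoresis fluorescence, analysed bidirectionally versus DMSO.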

[19] = ATG_Sox_CIS: Attagene CIS-FACTORIAL HepG2 Assay for human SRY-box transcription factor (SOX) (AID 2282960); conditions: HepG2 Attagene cis-factorial SOX reporter, mRNA; actives raise or lower the signal
Method in brief: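 HepG2 cells transiently transfected with multiple cis-regulated reporter units, then dosed for 24 h. Reporter mRNA quantified by RT-PCR, fluorescent labelling, HpaI digestion and capillary electrophoresis; bidirectional fit versus DMSO.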

[20] = ATG_M_06_CIS: Attagene CIS-FACTORIAL HepG2 Assay for M06 Transcription Factor (Internal Marker) (AID 2282950); conditions: HepG2 Attagene CIS-FACTORIAL M06 internal marker reporter; actives raise or lower the signal
Method in brief: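 Measured 24 h post-dosing in transiently transfected HepG2 cells, this internal-marker endpoint reports reporter mRNA via RT-PCR with fluorescent primer extension and capillary electrophoresis. DMSO served as negative control and baseline for bidirectional fitting.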

Measured: AC50

Chain of Bile acid receptor (Homo sapiens) (Q96RI1 whole entry, looked up): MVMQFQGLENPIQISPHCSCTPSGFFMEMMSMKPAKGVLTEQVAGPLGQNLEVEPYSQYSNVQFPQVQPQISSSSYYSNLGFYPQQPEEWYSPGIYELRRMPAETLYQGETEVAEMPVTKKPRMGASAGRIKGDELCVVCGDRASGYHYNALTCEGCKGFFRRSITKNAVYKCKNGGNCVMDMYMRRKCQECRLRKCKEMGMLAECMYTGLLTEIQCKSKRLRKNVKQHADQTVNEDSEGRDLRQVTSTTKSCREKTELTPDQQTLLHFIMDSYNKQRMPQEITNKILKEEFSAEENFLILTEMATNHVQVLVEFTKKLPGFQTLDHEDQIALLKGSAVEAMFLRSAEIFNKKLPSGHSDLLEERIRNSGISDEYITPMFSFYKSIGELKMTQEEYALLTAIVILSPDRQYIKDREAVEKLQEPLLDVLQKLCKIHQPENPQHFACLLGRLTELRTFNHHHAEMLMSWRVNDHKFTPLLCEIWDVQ
Chain of Heat shock factor protein 1 (Homo sapiens) (Q00613 whole entry, looked up): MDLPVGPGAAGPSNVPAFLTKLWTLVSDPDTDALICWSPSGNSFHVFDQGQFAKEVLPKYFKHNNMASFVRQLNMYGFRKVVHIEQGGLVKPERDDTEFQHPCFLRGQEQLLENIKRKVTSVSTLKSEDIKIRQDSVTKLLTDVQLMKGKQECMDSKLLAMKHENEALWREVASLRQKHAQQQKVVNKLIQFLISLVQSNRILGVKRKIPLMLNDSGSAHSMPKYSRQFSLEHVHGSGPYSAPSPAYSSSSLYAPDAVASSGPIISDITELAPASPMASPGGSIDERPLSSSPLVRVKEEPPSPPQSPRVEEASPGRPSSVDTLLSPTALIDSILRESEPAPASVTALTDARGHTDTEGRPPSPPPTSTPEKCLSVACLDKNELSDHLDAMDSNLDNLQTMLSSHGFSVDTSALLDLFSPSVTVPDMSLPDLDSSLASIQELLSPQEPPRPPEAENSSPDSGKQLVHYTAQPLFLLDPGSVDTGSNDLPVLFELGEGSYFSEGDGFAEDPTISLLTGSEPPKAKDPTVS
Chain of Paired box protein Pax-6 (Homo sapiens) (P26367 whole entry, looked up): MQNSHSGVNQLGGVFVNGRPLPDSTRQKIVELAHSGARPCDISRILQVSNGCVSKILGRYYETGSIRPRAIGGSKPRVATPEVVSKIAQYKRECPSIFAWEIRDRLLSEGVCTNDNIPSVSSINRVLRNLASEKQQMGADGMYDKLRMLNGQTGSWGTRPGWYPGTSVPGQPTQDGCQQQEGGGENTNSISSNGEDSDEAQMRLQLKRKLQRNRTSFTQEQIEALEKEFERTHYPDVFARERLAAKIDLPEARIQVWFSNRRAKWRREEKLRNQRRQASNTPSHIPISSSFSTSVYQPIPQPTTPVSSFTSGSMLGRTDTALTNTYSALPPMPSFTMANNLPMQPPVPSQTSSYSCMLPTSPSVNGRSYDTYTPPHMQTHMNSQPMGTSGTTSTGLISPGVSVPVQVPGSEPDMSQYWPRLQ
Chain of Transcription factor Sp1 (Homo sapiens) (P08047 whole entry, looked up): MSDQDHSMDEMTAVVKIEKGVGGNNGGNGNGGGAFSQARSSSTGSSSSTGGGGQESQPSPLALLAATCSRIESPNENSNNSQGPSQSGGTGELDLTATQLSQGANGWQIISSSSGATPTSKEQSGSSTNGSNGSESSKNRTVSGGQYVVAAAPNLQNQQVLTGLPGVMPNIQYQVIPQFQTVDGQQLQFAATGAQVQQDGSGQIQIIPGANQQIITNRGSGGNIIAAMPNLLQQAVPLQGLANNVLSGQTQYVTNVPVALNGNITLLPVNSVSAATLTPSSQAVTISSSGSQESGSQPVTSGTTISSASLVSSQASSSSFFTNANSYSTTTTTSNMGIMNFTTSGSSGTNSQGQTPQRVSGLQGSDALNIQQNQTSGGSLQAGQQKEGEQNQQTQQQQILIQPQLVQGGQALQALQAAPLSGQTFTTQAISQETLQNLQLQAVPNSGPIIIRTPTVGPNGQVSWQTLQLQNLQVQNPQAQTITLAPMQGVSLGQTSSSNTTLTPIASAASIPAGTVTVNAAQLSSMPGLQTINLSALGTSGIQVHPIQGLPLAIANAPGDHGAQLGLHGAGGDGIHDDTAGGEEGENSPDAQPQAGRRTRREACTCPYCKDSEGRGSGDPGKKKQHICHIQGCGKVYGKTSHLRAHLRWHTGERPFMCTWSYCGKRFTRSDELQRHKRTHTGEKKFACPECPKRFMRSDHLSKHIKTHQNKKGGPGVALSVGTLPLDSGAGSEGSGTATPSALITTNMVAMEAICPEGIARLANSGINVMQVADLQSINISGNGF
Chain of Hepatocyte nuclear factor 6 (Homo sapiens) (Q9UBC0 whole entry, looked up, the tested form may be a part): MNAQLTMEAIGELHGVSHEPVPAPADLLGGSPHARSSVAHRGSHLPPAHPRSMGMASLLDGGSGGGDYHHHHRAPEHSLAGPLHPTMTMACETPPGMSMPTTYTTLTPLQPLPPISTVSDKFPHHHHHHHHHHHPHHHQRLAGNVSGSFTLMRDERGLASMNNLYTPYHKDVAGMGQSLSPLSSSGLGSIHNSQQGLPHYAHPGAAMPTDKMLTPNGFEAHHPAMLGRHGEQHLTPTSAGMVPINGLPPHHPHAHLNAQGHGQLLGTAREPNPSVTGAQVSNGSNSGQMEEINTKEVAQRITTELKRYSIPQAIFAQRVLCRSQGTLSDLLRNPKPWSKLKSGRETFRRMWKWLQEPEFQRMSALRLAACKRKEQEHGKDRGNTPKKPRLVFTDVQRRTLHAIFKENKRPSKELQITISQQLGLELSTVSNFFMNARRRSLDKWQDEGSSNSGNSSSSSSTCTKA
Chain of Signal transducer and activator of transcription 3 (Homo sapiens) (P40763 whole entry, looked up): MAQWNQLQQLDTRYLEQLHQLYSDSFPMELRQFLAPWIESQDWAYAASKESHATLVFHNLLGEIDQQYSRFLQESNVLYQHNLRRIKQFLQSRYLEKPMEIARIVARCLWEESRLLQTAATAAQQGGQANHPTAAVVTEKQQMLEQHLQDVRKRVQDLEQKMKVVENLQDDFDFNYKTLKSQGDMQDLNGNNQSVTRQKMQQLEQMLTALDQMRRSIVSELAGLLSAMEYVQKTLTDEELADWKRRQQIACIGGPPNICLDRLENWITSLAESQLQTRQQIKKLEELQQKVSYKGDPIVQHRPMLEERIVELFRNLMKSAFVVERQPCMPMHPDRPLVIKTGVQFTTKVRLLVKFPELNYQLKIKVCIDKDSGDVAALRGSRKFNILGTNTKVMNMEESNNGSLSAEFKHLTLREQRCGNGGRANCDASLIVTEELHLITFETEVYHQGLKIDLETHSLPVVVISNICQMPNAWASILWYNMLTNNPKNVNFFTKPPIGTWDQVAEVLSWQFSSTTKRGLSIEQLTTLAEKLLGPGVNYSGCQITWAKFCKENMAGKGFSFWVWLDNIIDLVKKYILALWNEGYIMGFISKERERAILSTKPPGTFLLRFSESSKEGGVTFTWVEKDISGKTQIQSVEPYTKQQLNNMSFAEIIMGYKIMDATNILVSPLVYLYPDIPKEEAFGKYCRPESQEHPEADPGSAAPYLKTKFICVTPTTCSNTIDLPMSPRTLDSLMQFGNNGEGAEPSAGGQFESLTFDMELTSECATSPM
Chain of Hypoxia-inducible factor 1-alpha (Homo sapiens) (Q16665 whole entry, looked up): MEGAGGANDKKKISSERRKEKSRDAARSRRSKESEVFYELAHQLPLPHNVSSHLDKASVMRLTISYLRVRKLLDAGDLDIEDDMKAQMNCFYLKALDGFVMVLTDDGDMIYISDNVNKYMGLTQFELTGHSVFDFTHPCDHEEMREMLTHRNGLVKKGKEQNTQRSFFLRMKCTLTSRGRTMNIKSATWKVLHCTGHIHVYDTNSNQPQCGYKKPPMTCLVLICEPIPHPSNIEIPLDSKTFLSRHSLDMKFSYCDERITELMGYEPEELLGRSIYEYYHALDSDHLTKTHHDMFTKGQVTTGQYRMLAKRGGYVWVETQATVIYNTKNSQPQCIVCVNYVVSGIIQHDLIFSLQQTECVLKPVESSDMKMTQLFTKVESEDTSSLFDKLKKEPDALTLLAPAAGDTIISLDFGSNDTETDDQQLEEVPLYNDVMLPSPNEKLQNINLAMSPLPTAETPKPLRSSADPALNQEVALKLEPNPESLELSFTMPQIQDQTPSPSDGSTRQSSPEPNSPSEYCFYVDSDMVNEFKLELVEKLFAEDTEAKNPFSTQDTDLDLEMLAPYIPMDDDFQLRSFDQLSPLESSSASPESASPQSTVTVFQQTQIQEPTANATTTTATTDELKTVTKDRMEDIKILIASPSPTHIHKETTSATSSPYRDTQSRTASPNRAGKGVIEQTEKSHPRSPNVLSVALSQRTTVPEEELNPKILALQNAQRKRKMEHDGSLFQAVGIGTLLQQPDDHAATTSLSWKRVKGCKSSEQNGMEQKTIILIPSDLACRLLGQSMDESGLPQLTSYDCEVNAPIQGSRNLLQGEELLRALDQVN

NC(=O)c1cccnc1
active: [12] 32.3 µM
not listed: [19] | [20]
inactive: all other assays above

CC=CC(=O)C1=C(C)C=CCC1(C)C
active: [12] 55.4 µM
not listed: [14] | [20]
inactive: all other assays above

O=C(c1ccc(OCCN2CCCCC2)cc1)c1c(-c2ccc(O)cc2)sc2cc(O)ccc12
active: [1] 11.1 µM and 15.2 µM | [3] 20.2 µM | [4] 11.1 µM and 17 µM and 14.8 µM | [7] 11.1 µM and 21.4 µM | [8] 17.2 µM and 17.7 µM and 19.8 µM | [9] 15.8 µM [middle of 4 runs] | [11] 11.1 µM [middle of 4 runs] | [12] 2.79 µM [middle of 4 runs] | [19] 13 µM and 18 µM | [15] 11.1 µM and 16.7 µM | [16] 6.38 µM and 2.85 µM and 2.92 µM | [18] 19.3 µM and 8.31 µM
inactive: [1] | [3] | [4] | [7] | [8] | [9] | [10] | [11] | [12] | [13] | [19] | [15] | [16] | [17] | [18]

CCC(C)(C)c1cc(O)c(C(C)(C)CC)cc1O
active: [1] 6.82 µM | [2] 24.2 µM | [3] 24.8 µM | [4] 20.2 µM | [6] 10.7 µM | [7] 30 µM | [8] 49.3 µM | [9] 16.2 µM | [11] 68.9 µM | [15] 4.19 µM | [16] 4.61 µM
inactive: [5] | [20] | [10] | [12] | [13] | [14] | [17] | [18]

CC(=O)c1ccc2ccccc2c1
not listed: [19]
inactive: all other assays above

O=c1cc[nH]cc1
active: [12] 21 µM
not listed: [6] | [7] | [14] | [20]
inactive: all other assays above

Reference: PubChem BioAssay (EPA / NIEHS)
